# Assay results from PubChem BioAssay AID1645858 (Buhrlage Lab, Dana-Farber Cancer Institute and Novartis …, 2021).
# In all, about 47,000 compounds went through this assay and about 330 (0.7%) were called active. What follows is part of a selection rich in actives, with near analogues and random picks from the rest. Unmarked numbers belong to inactive results. No stated cut-off is given here; in the data, active means inhibition above about 30%; inactive means the rest.
# Molecular target: OTU domain-containing protein 3 (Homo sapiens) (UniProt Q5T2D3)
# Sequence (Q5T2D3 whole entry, looked up, the tested form may be a part): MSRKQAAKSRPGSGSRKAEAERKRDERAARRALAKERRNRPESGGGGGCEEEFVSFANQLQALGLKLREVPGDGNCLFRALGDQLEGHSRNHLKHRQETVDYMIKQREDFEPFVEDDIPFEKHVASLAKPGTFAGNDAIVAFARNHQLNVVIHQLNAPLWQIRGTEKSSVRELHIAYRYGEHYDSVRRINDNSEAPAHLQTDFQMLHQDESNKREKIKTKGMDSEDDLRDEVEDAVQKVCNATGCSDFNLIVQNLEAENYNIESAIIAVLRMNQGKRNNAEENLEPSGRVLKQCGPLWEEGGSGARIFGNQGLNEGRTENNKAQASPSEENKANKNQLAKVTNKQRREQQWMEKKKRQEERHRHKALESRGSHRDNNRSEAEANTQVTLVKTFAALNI
# Experiment: blocks human OTUD3 ubiquitin-rhodamine cleavage (AID 1645858)
# Settings: purified OTUD3, Ub-rhodamine fluorescence, 2 h; at 25 µM; hits give high values
row,Structure (SMILES),inhibition
1,CCN1C(=O)C[C@@H](C(=O)NCc2nc(C)no2)[C@@H]1c1ccccc1C,1.87%
2,C[C@@H]1CC[C@H]2C(CN3CCCC(C)(C)C3)C(=O)O[C@]23[C@H]1CC[C@@]1(C)O[C@@H]31 (stereo not given in full),-0.238%
3,Cc1cc2n(n1)CCCN2C(=O)CCC(=O)N1CCN(c2ccc(F)cc2)CC1,7.75%
4,CC(NC(=O)c1ncoc1-c1ccc(F)cc1)c1ccccn1 (stereo not given),3.88%
5,CC(C)=CCC/C(C)=C\Cc1c(O)cc(C)c(C=O)c1O,-3.19%
6,COc1ccc(NC(=O)Cn2ncc3cccn3c2=O)cc1,-2.63%
7,CCCNC(=O)c1cc(N2CCCC2)n2nccc2n1,-68.7%
8,O=C1CCCN1Cc1ncn2c1CN(Cc1cccnc1)CCC2,-1.01%
9,CCn1c(CNC(=O)c2ccco2)nnc1SCC(=O)Nc1cccc(F)c1,0.153%
10,CC(C)Nc1ncnc2c1c(C(=O)N1CCCC1)c1ccccn12,-56.8%
11,O=C1C(O)=C(c2ccc(O)c(O)c2)C(=O)C(O)=C1c1ccccc1,73.3% (active)
12,Oc1cccc2nc3c(O)cccc3nc12,60.7% (active)
13,COCCN(C(=O)CCC(=O)Nc1ccccn1)C(C(=O)NCC1CCCO1)c1ccc(C)cc1 (stereo not given),12.3%
14,CC(C)CNC(=O)C1CCN(c2cncnc2N2CCOCC2)CC1,0.599%
15,COc1ccc(Cl)cc1C(=O)NCC(c1ccsc1)N1CCOCC1 (stereo not given),-5.99%
16,Cc1ccc(S(=O)(=O)c2cn(CC(=O)NC3CCCC3)c3nc(C)ccc3c2=O)cc1,-8.29%
17,O=C(Nc1nnc(-c2cccc([N+](=O)[O-])c2)o1)C1CCN(S(=O)(=O)c2ccc3c(c2)CCC3)CC1,30.3% (active)
18,CCc1ccc(S(=O)(=O)N2CCC3(CC2)COCCN(Cc2cccnc2)C3)cc1,-4.96%
19,Cc1ccc(Sc2c(C)[nH]n(-c3ccccc3)c2=O)cc1,7.8%
20,Cc1cc(N2C(=O)c3oc4ccccc4c(=O)c3C2c2ccc(F)cc2)no1 (stereo not given),-4.24%
21,CCc1cc(C(=O)NCc2ccccc2)nc2ccnn12,-0.736%
22,Clc1ccc(C2NC3=NCN(Cc4ccco4)CN3c3nc4ccccc4n32)cc1 (stereo not given),11.6%

row,Structure (SMILES),inhibition
1,CS(=O)(=O)c1ccc(C(=O)Nc2ccccc2-c2ccccc2)cc1,11.2%
2,CC(=O)c1ccc(NC(=O)CSc2ncnc3c2cnn3-c2ccc(C)cc2C)cc1,-0.915%
3,CCC(=O)Nc1nc2cc(NC(=O)c3ccc(OC)cc3)ccc2s1,17.4%
4,O=C(NC1CCN(Cc2ccccc2)CC1)c1cc2cn(C3CC3)cc2s1,-34.6%
5,c1ccc(-c2ccc(NCc3ccc4c(c3)OCO4)nn2)cc1,43.5% (active)
6,O=C(CSC1=NC2(CCCCC2)Nc2ccccc21)Nc1cccc(F)c1,-11.6%
7,C=C1CCC2[C@](C)(CCC[C@]2(C)C(=O)OC)[C@H]1CCc1ccoc1CNCC(=O)O (stereo not given in full),-1.63%
8,Cc1cc(-c2ccc(S(=O)(=O)Nc3cccc(CN4CCCC4)c3)s2)n[nH]1,-13.6%
9,Cn1cc(C(=O)N2CCCCC2c2nc(N)ncc2-c2ccccc2)ccc1=O (stereo not given),-2.37%
10,CCN1CCN(c2ccc(-c3nc(-c4ccc(C)cc4)no3)cn2)CC1,-1.12%
11,O=C(CNS(=O)(=O)/C=C/c1ccccc1)N1CCCC(c2nc3ccccc3s2)C1 (stereo not given),-13.9%
12,COc1ccc(-c2cc(=O)oc3c(C)c(OCc4ccccc4F)ccc23)cc1,1.77%
13,COc1ccc(CC2c3cc(OC)c(OC)cc3CCN2C(=O)c2ccc(C)c(Cl)c2)cc1OC (stereo not given),1.03%
14,COc1cccc(-n2c(=O)c(C(=O)NC(C)c3ccccc3)c(O)c3cccnc32)c1 (stereo not given),1.53%
15,O=C(Cn1cccc(-c2nc(-c3ccccc3)no2)c1=O)Nc1ccccc1F,6.4%
16,CN1C[C@H]2CCN(S(=O)(=O)c3ccc(OC(F)(F)F)cc3)C[C@H]21,5.38%
17,CSc1nc2c(c(Nc3ccc(C(C)=O)cc3)n1)CCC2,-0.0554%
18,CCNC1CN(C(=O)Cn2nnc3ccccc32)C2(CCCCC2)C1 (stereo not given),2.28%
19,CN(C)c1cccc(C(=O)OCC(=O)Nc2ccc(Cl)cn2)c1,1.07%
20,CC(Sc1ncnc2ccccc12)C(=O)NCc1ccc2c(c1)OCO2 (stereo not given),12.8%
21,Cc1cc(Cl)ccc1NC(=O)c1ccc(=O)[nH]c1,-2.31%
22,Cc1ccc(S(=O)(=O)c2cnc3ccccc3c2N2CCC3(CC2)OCCO3)cc1,1.24%

row,Structure (SMILES),inhibition
1,O=C(CCc1nnc2n(CCc3ccccc3)c(=O)c3ccccc3n12)N1CCOCC1,4.98%
2,Nc1c(C(=O)CN2CCc3ccccc32)c(=O)[nH]c(=O)n1C1CC1,-63.2%
3,C#CCOc1ccc2ccccc2c1CN1CCc2ccccc2C1,14.8%
4,CCCNc1c(NC(=O)C2CC(=O)N(c3ccccc3)C2)c(=O)oc2ccccc12 (stereo not given),21.6%
5,Cc1cc(S(=O)(=O)N2CC=C(c3c(C)[nH]c4ccccc34)CC2)ccc1F,-29.4%
6,Cc1ccc(C(=O)N2C[C@H]3NC(=O)c4ccccc4C(=O)[C@@]3(C)C2)cc1,-0.0157%
7,CC(Oc1ccccc1)C(=O)Nc1ccc(-c2cn3cccnc3n2)cc1 (stereo not given),4.02%
8,CC(=O)c1sc(NC(=O)c2ccc(S(=O)(=O)N3CC(C)CC(C)C3)cc2)nc1C (stereo not given),4.19%
9,Cc1ccccc1S(=O)(=O)NCc1nc2cccnc2n1C1CC1,-1.25%
10,COC(=O)c1cc(S(=O)(=O)Nc2ccc(NC(=O)c3ccccc3)cc2)ccc1Cl,2.44%
11,Clc1ccc(CNC2CCN(Cc3ccccc3)C2)cc1Cl (stereo not given),5.2%
12,CCOC(=O)N1CCN(c2nc3c(c(=O)[nH]c(=O)n3C)n2CCSc2ncccn2)CC1,13.2%
13,COc1cccc(-c2ocnc2C(=O)NCc2ccc(OC)c(OC)c2)c1,-12.9%
14,COc1ccc(CNC(=O)c2[nH]nc3c2CCc2ccccc2-3)cc1,-5.63%
15,O=C(COc1cccc2ccc(N3CCC(Cc4ccccc4)CC3)nc12)Nc1cccc(F)c1,21.8%
16,COc1ccc(N2CC(c3nnc(NC(=O)CCc4ccccc4)s3)CC2=O)cc1 (stereo not given),17.9%
17,Cn1cc(C2CCCN2C(=O)c2ccc(-n3cccn3)nc2)cn1 (stereo not given),-5.62%
18,COc1cccc(N2CCN(C(=O)c3sc4ncccc4c3-n3cccc3)CC2)c1,15.3%
19,O=C(NCCc1ccccc1)c1ccc2c(=O)nc3c(-c4ccccc4F)n[nH]n3c2c1,-7.12%
20,O=C(Cn1c(=O)n(Cc2ccc3c(c2)OCO3)c(=O)c2ccccc21)NCc1ccco1,0.529%
21,Cc1cc(C)c2nc3c(cc2c1)CN(Cc1ccco1)C(=O)O3,19.2%
22,CC(=O)c1ccc(C)c(=O)o1,9.1%

row,Structure (SMILES),inhibition
1,Cc1ccc(NS(=O)(=O)c2ccc3c(c2)NC(=O)CC(=O)N3)cc1F,-1.08%
2,CCN(CC)S(=O)(=O)c1ccc(C(=O)Nc2sc(C)c(C)c2C(N)=O)cc1,-4.61%
3,Cc1nn(-c2cccc(F)c2)c2c1c(C)c(CCC(=O)NCc1ccccn1)c(=O)n2C,8.09%
4,N#Cc1cccc(S(=O)(=O)c2c[nH]c3ccc(Cl)cc3c2=O)c1,-5.74%
5,COC(=O)c1ccc(NC(=O)CSc2nnc(C(C)Oc3ccccc3)n2C)cc1 (stereo not given),-2.47%
6,Cc1ccc(CN2C(=O)C(CC(=O)Nc3ccc(F)cc3)n3c2nc2ccccc23)cc1 (stereo not given),-8.71%
7,CCN1C[C@@]23CN(C(=O)c4cccc(Cl)c4)C[C@@H](C[C@@H]2S1(=O)=O)O3,11.4%
8,CN1CCN(c2ccc3nnc(CCC(=O)NC4CCN(Cc5ccccc5)CC4)n3n2)CC1,5.05%
9,OC1CCC(Nc2nc(CN3CCOCC3)nc3sc4c(c23)CCC4)CC1 (stereo not given),1.88%
10,O=C(c1ccncc1)N1CC[C@@H]2CN(Cc3cccc(Cl)c3)S(=O)(=O)[C@@H]2CC1,2.12%
11,Cc1nc(Nc2ncccn2)cc(C2CCCN2S(=O)(=O)N(C)C)n1 (stereo not given),-8.82%
12,COc1c(O)c2c(=O)cc(OC)c3c4c(OC)cc(=O)c5c(O)c(OC)c(CC(C)OC(=O)c6ccccc6)c(c(c1CC(C)OC(=O)Oc1ccc(O)cc1)c23)c54 (stereo not given),-24.8%
13,COc1ccc(-c2ccc(CCC(=O)NCc3ccccc3)o2)cc1,0.714%
14,CCC(C)C1C(=O)/C(=C(\O)C2C3C(C)CC(C)CC3C=CC2C2(C)OC2C)C(=O)N1C (stereo not given),18.9%
15,CCC(C)C1NC(=O)C(Cc2ccc(O)cc2)NC(=O)C(CCC(N)=O)NC(=O)C2CCCN2C(=O)C(C(C)C)NC(=O)C(CCC(=O)O)NC(=O)C(C(C)O)NC(=O)C(NC(=O)C(CCCN)NC(=O)C(CCC(=O)O)NC(=O)CCCCCCCCCCCCCC(C)C)Cc2ccc(cc2)OC1=O (stereo not given),5.05%
16,O=c1c(NCCCc2ccccc2)nccn1-c1ccc2c(c1)OCCO2,-4.73%
17,CC(C)(C)C(=O)c1cn(CC(=O)N2CCc3ccccc3C2)c2ccccc12,0.535%
18,CCn1c(CN(C)C(=O)Nc2cccc(C)c2)nc2cc(C(=O)N(C)C)ccc21,10.5%
19,NC(=O)c1ccc(NC(=O)Cc2cc(-c3ccc(Cl)cc3)on2)cc1,-10.7%
